Screens deposited in PubChem by several laboratories.
SMARCA2 act: increases SMARCA2 function in MMTV reporter cells | MG213 cells, MMTV-luciferase reporter, dexamethasone, overnight | activation, % at 9.1 µM | 370,000 tested, 1% active | AID 652017; in the data active = activation above about 7.8%;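 note: 0% = vehicle wells and 100% = reference activator wells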
AI-2 QS mod: modulates the Vibrio harveyi AI-2 quorum sensing system; 300,000 tested, 0.4% active; AID 2094; Vibrio harveyi JMH597 AI-2 luminescence/OD600 ratio, 9 h; stronger effect = lower value; strain lacks LuxN and CqsS sensors; 0 = neutral-control median; activity change, % at 7.5 µM; in the data active = activity change below about -75%, passing the limit was not always enough;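 note: luminescence divided by OD600 gain over 9 h not by final OD600 alone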
HSP90 inh: blocks HSP90-mediated luciferase refolding in reticulocyte lysate | Rabbit reticulocyte lysate, luciferase refolding luminescence, 3 h | inhibition, % at 5.6 µM | 290,000 tested, 0.91% active;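 active = inhibition above the screen-wide mean plus 3 SD, computed separately per campaign, cut at about 16% in these data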;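 note: 0% = DMSO wells and 100% = 60 µM geldanamycin wells; inhibitors lower the luminescence because luciferase stays unfolded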
HSF1 inhib: HSF1 inhibition; NIH3T3-HGL HSE-luciferase, MG132-induced, luminescence 8 h; stronger effect = lower value; activity change, negative = inhibition, % at 7.5 µM (by protocol); 300,000 tested, 0.77% active; AID 2098;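 active = more than half of replicate wells show activity change below -50%, luminescence cut by over half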;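 note: luciferase reports HSF-1 transcriptional activity via heat shock element; 0% = median of DMSO wells and -100% = zero luminescence signal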
PG9 binder: binds the HIV-1 gp120 antibody PG9; TR-FRET gp120-PG9 antibody binding; 360,000 tested, 0.43% active; inhibition, % at 6.7 µM; in the data active = inhibition above about 8.5%
GAA850 FXN act: activators of GAA850 frataxin (FXN) promoter; 360,000 tested, 0.56% active; AID 540364; HEK293 lucGAA850 FXN promoter luciferase reporter, 24 h; percent of 10 µM SAHA response; activation, % at 6 µM;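 active = activation above the average of all compounds screened plus 3 SD, cutoff fixed separately per campaign, cut at about 7.5% in these data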;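 note: 0% = DMSO wells and 100% = 10 µM SAHA wells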
PG9 bind confirm: confirmation of small molecules binding HIV-1 gp120 antibody PG9; AID 651571; inhibition, % at 6.7 µM; TR-FRET PG9 antibody binding, biochemical; shares compounds with PG9 binder; 1,500 tested, 90% active; in the data active = inhibition above about 9%
PGV04 counter: binds control antibody PGV04 in PG9 binder counter-screen | inhibition, % at 6.7 µM | 1,500 tested, 95% active | TR-FRET PGV04 antibody-gp120 binding, biochemical | AID 651604 | shares compounds with PG9 binder; in the data active = inhibition above about 9.5%
PG9 bind DR: small molecules binding HIV-1 gp120 antibody PG9 | TR-FRET PG9 antibody-gp120 binding inhibition | IC50, µM | shares compounds with PG9 binder | 95 tested, under 10 active; in the data active = IC50 below about 10 µM
PGV04 DR counter: counter-screen for PG9 binders: binding to control antibody PGV04; shares compounds with PG9 binder; IC50, µM; 95 tested, 20% active; TR-FRET binding to control antibody PGV04
PG126 DR counter: binds control antibody PG126 in PG9 counter-screen | shares compounds with PG9 binder | IC50, µM | 95 tested, 20% active | TR-FRET binding to antibody PG126, counterscreen
The depositor's hits bear a star; i = inactive; . = not tested or not shown. Only some compounds are listed: those with a hit (about 3.4% of all), similar ones and a draw of the others. Cut-off read from the data, not from the text of the source, unless noted: active = IC50 below about 9 µM; inactive = the rest.

SMILES	SMARCA2 act	AI-2 QS mod	HSP90 inh	HSF1 inhib	PG9 binder	GAA850 FXN act	PG9 bind confirm	PGV04 counter	others
O=C(Nc1ccc2c(c1)C(=O)N(c1ccccc1)C2=O)c1cccs1	-3	1	-1	3	22*	-1	29*	40*
COc1ccc(CC(=O)OCc2cc3ccc(C)cc3[nH]c2=O)cc1	0	-5	1	-4	17*	-1	18*	30*
C/C(=N\NC(=O)C(c1ccccc1)c1ccccc1)c1ccc(O)cc1	-3	9	1	4	-1	2	.	.
COc1cc(C(=O)Oc2ccccc2)ccc1OCc1c(C)noc1C	-1	17	1	-2	11*	1	17*	13*	PG9 bind DR=>67;PGV04 DR counter=>67;PG126 DR counter=>67
COc1ccc(OCC(=O)Nc2cc(S(=O)(=O)N3CCCC3)ccc2OCC(F)(F)F)cc1	-2	.	.	.	9.3*	-2	21*	28*
Cc1cc(NC(=O)c2cc(-c3ccccn3)nc3ccc(Br)cc23)no1	1	23	-1	12	21*	0	32*	67*
COc1ccc(Cl)cc1C(=O)NCCCSc1ccccc1	-4	11	-1	-5	-2	0	.	.
O=C(CCS(=O)(=O)c1ccccc1)Nc1ccc(-c2nc3ccccc3s2)c(O)c1	2	26	7	5	26*	7	22*	51*
C[C@H](CO)N1C[C@H](C)[C@H](CN(C)C(=O)Nc2cccc3ccccc23)Oc2ncc(Br)cc2C1=O	-2	.	.	.	1	.	.	.
COc1cc(/C=N/NC(=O)c2cccc(C(=O)N/N=C/c3ccc(O)c(OC)c3)n2)ccc1O	2	10	3	1	-5	2	.	.
O=C(COC(=O)c1ccccc1C(=O)c1ccc(Cl)cc1)NC(c1ccccc1)c1ccccc1	-2	16	4	.	17*	0	25*	47*
Cc1ccc(-c2cc(C(=O)O)c3cc(Br)ccc3n2)o1	-2	8	-1	4	14*	2	10*	20*
Cc1ccc(-c2cc(C(=O)O)c3cc(Br)ccc3n2)s1	4	-2	3	14	23*	0	28*	43*
O=C(NCCOc1ccccc1)c1ccccc1[N+](=O)[O-]	-1	20	-3	-5	0	4	.	.
CCOC(=O)[C@@]12CN(C(=O)OC(C)(C)C)CC=C1N(Cc1ccc(OC)cc1)C(=O)[C@H]2CC(=O)NCCCCc1ccccc1	-3	.	.	.	.	.	.	.
COCCN(C(=O)COC(=O)C1CCCCC1)c1c(N)n(Cc2ccccc2)c(=O)[nH]c1=O	-7	.	.	.	1	1	.	.
COc1ccc(-c2cc(C(F)(F)F)nc(SCC(=O)NCc3cccs3)n2)cc1	1	12	0	12	13*	-2	8	9
Cc1ccc(NC(=O)[C@H]2CC(=O)O[C@@H]2c2ccccc2)cc1C	-4	.	.	.	.	.	.	.
C=CCn1c(SCC(=O)Nc2ccccc2OCC)nnc1-c1ccc(C(C)(C)C)cc1	-5	.	.	.	.	.	.	.
O=C(Nc1cccnc1)c1cc(-c2ccc3c(c2)OCO3)on1	6	13	7	19	12*	2	10*	22*
COc1ccccc1Cn1c(=S)[nH]c2ccc(F)cc2c1=O	-3	14	1	-1	32*	2	18*	17*	PG9 bind DR=i;PGV04 DR counter=i;PG126 DR counter=i
Cc1sc2ncnc(N3CCC(C(=O)Nc4nnc(CC(C)C)s4)CC3)c2c1C	-4	-1	.	3	14*	-2	42*	54*
O=C(Nc1cccc(Cl)c1N1CCCCC1)c1ccc2c(c1)OCCO2	0	22	2	0	-2	0	.	.
O=C(O)Cc1ccc2sc(-c3ccccc3)nc2c1	8	8	0	-6	9.0*	4	11*	17*
CCCCCCCCN1C(=O)[C@@H](CC(=O)N2CCN(C(=O)c3ccco3)CC2)C[C@@]2(C(=O)OC)C1=C[C@H](C(C)C)O[C@@H]2C1CC1	-1	.	.	.	.	.	.	.
SMILES	SMARCA2 act	AI-2 QS mod	HSP90 inh	HSF1 inhib	PG9 binder	GAA850 FXN act	PG9 bind confirm	PGV04 counter	others
COC(=O)c1sc(NC(=O)C2CCCCC2C(=O)O)c(C(=O)OC)c1C (configuration not stated)	-4	18	-3	-12	13*	1	18*	23*
O=C1C(=O)N(Cc2ccncc2)C(c2ccccc2F)/C1=C(\O)c1ccc2c(c1)OCCO2 (configuration not stated)	0	15	-2	2	16*	-1	32*	31*	PG9 bind DR=i;PGV04 DR counter=5.3*;PG126 DR counter=7.8*
CCOC(=O)c1sc2nc(C)nc(NCCc3ccc(S(N)(=O)=O)cc3)c2c1C	0	.	2	6	18*	0	27*	47*
O=C1c2cccc3cccc(c23)C(=O)N1OS(=O)(=O)c1ccccc1	3	15	1	87	28*	7	28*	62*
C=CCn1c(SCc2ccccc2)nc2scc(-c3ccc(C)o3)c2c1=O	-2	31	0	3	0	1	.	.
COc1ccc(O)c(/C=C(\C#N)C(=O)Nc2cccnc2)c1	0	-18	0	1	24*	2	13*	16*
S=c1nc(Cc2ccc(Cl)cc2)[nH]c2ccccc12	-1	17	-1	-5	16*	3	8	11*
Cc1nc2ccc(Br)cc2c(-c2ccccc2)c1C(=O)O	-2	11	3	4	55*	2	65*	77*
Cc1cc(NC(=O)CSc2nc(C3CC3)nc3sc(C)c(C)c23)no1	0	29	4	4	8.9*	-2	13*	12*	PG9 bind DR=>67;PGV04 DR counter=i;PG126 DR counter=i
O=c1[nH]c2ccccc2cc1CN(c1ccccc1)S(=O)(=O)c1ccccc1	2	10	-4	5	18*	2	25*	27*
O=C(CSc1nnc(-c2cccnc2)n1-c1ccc(Cl)cc1)c1ccc2ccccc2c1	1	.	.	.	.	.	.	.
COc1ccc(OC)c(C(O)c2ncc(-c3ccccc3OC)[nH]2)c1 (configuration not stated)	-2	.	.	.	0	1	.	.
COc1ccc(/C=N/N=C2/NC(=O)C(CC(=O)O)S2)cc1OS(=O)(=O)c1ccccc1 (configuration not stated)	2	17	0	8	-4	2	.	.
